Measured values as given in PubChem BioAssay (NCATS).
Inconclusive results are not listed. Active and inactive are the calls of the source. The call rests on the fitted dose curve; in most records, active means well fitted curve in the direction sought with a large enough effect; inconclusive means small, poorly fitted or top-dose-only effect, or another doubt; inactive means no such curve, though single readings can be large; an effect the other way counts as inactive or inconclusive.

Legend:
[1] = Quantitative High-Throughput drug screen in 47 multiple myeloma cell lines against the NCATS MIPE library collection: KMS20_JCRB cell viability assay (AID 1918973); further: nearly all actives have a fitted effect of over 45% in size
Outline: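 CellTiter-Glo ATP luminescence gave viability after 48 h compound treatment at 37C of 500 multiple myeloma cells per well. Normalisation used DMSO-only wells as 100% and media-only wells as 0% viability; primary qHTS of approved and investigational drugs.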

[2] = Quantitative High-Throughput drug screen in 47 multiple myeloma cell lines against the NCATS MIPE library collection: KMS26_JCRB cell viability assay (AID 1918975); further: nearly all actives have a fitted effect of over 45% in size
Outline: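 qHTS of the MIPE 4.0 collection: 500 myeloma cells/well, 48 h drug exposure at 37C in 5% CO2, then CellTiter-Glo for 5 min at room temperature before luminescence reading.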

[3] = Quantitative High-Throughput drug screen in 47 multiple myeloma cell lines against the NCATS MIPE library collection: MMM1_PLB cell viability assay (AID 1918976); further: nearly all actives have a fitted effect of over 35% in size
Outline: (§1)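 Viability after 48 h drug exposure was measured as ATP-dependent luminescence. Cells, 500 per well, sat at 37 °C under 5% CO2; DMSO wells set 100%, media-only wells 0%.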

[4] = Quantitative High-Throughput drug screen in 47 multiple myeloma cell lines against the NCATS MIPE library collection: MOLP8_DSMZ cell viability assay (AID 1918977); further: nearly all actives have a fitted effect of over 45% in size
Outline: as §1

[5] = Quantitative High-Throughput drug screen in 47 multiple myeloma cell lines against the NCATS MIPE library collection: NCIH929_DSMZ cell viability assay (AID 1918978); further: nearly all actives have a fitted effect of over 35% in size
Outline: as §1

[6] = Quantitative High-Throughput drug screen in 47 multiple myeloma cell lines against the NCATS MIPE library collection: OCIMY1_PLB cell viability assay (AID 1918979); further: nearly all actives have a fitted effect of over 35% in size
Outline: as §1

[7] = Quantitative High-Throughput drug screen in 47 multiple myeloma cell lines against the NCATS MIPE library collection: MM1S_ATCC cell viability assay (AID 1918980); further: nearly all actives have a fitted effect of over 45% in size
Outline: as §1

[8] = Quantitative High-Throughput drug screen in 47 multiple myeloma cell lines against the NCATS MIPE library collection: MM1R_ATCC cell viability assay (AID 1918981); further: nearly all actives have a fitted effect of over 35% in size
Outline: as §1

[9] = Quantitative High-Throughput drug screen in 47 multiple myeloma cell lines against the NCATS MIPE library collection: KMS28PE_JCRB cell viability assay (AID 1918983); further: nearly all actives have a fitted effect of over 35% in size
Outline: as §1

[10] = Quantitative High-Throughput drug screen in 47 multiple myeloma cell lines against the NCATS MIPE library collection: KMS34_JCRB cell viability assay (AID 1918985); further: nearly all actives have a fitted effect of over 40% in size
Outline: as §1

[11] = Quantitative High-Throughput drug screen in 47 multiple myeloma cell lines against the NCATS MIPE library collection: OCIMY5_PLB cell viability assay (AID 1918988); further: nearly all actives have a fitted effect of over 65% in size
Outline: as §1

[12] = Quantitative High-Throughput drug screen in 47 multiple myeloma cell lines against the NCATS MIPE library collection: OPM1_PLB cell viability assay (AID 1918989); further: nearly all actives have a fitted effect of over 40% in size
Outline: as §1

[13] = Quantitative High-Throughput drug screen in 47 multiple myeloma cell lines against the NCATS MIPE library collection: SKMM1_PLB cell viability assay (AID 1919863); conditions: SKMM1 myeloma viability, CellTiter-Glo ATP, 48 h; viability: active compounds read low; further: nearly all actives have a fitted effect of over 35% in size
Outline: as §1

[14] = Quantitative High-Throughput drug screen in 47 multiple myeloma cell lines against the NCATS MIPE library collection: U266_ATCC cell viability assay (AID 1919864); further: nearly all actives have a fitted effect of over 35% in size
Outline: as §1

[15] = Quantitative High-Throughput drug screen in 47 multiple myeloma cell lines against the NCATS MIPE library collection: XG1_PLB cell viability assay (AID 1919866); further: nearly all actives have a fitted effect of over 35% in size
Outline: as §1

[16] = Quantitative High-Throughput drug screen in 47 multiple myeloma cell lines against the NCATS MIPE library collection: LP1_DSMZ cell viability assay (AID 1918982); further: nearly all actives have a fitted effect of over 35% in size
Outline: as §1

[17] = Quantitative High-Throughput drug screen in 47 multiple myeloma cell lines against the NCATS MIPE library collection: L363_DSMZ cell viability assay (AID 1918984); further: nearly all actives have a fitted effect of over 40% in size
Outline: as §1

[18] = Quantitative High-Throughput drug screen in 47 multiple myeloma cell lines against the NCATS MIPE library collection: OCIMY7_PLB cell viability assay (AID 1918987); further: nearly all actives have a fitted effect of over 65% in size
Outline: as §1

[19] = Quantitative High-Throughput drug screen in 47 multiple myeloma cell lines against the NCATS MIPE library collection: XG6_PLB cell viability assay (AID 1919865); further: nearly all actives have a fitted effect of over 40% in size
Outline: as §1

Measured: Potency
Potency means the concentration at half of the fitted maximal effect.

COc1c(OCCCN2CCOCC2)ccc2c3n(c(=NC(=O)c4cnc(N)nc4)nc12)CCN3
active: [1] 0.0512 µM | [2] 0.407 µM | [3] 0.0512 µM | [4] 0.0288 µM | [5] 0.0129 µM | [6] 0.0204 µM | [7] 0.0911 µM | [8] 0.0812 µM | [9] 0.0645 µM | [10] 0.257 µM | [11] 0.102 µM | [12] 0.812 µM | [13] 0.162 µM | [14] 0.645 µM | [15] 1.44 µM

CN1CCN(Cc2ccc(NC(=O)Nc3ccc(Oc4cc(NC(=O)C5CC5)ncn4)cc3)cc2C(F)(F)F)CC1
inactive: [17]
active: [1] 0.132 µM | [2] 0.418 µM | [3] 0.372 µM | [4] 0.332 µM | [5] 0.132 µM | [6] 1.18 µM | [7] 0.332 µM | [8] 0.332 µM | [16] 0.372 µM | [10] 0.332 µM | [18] 0.526 µM | [11] 0.332 µM | [12] 0.166 µM | [13] 0.332 µM | [14] 0.418 µM | [19] 0.148 µM | [15] 0.187 µM

O=C(CCCCCCNC(=O)c1cnc(N(c2ccccc2)c2ccccc2)nc1)NO
active: [1] 8.33 µM | [2] 5.26 µM | [3] 5.26 µM | [4] 4.18 µM | [5] 5.9 µM | [6] 13.2 µM | [16] 5.9 µM | [9] 7.43 µM | [17] 4.69 µM | [10] 5.9 µM | [18] 13.2 µM | [11] 4.69 µM | [12] 6.62 µM | [13] 9.35 µM | [14] 9.35 µM | [19] 14.8 µM | [15] 9.35 µM

Nc1ncnc2c1c(-c1cccc(OCc3ccccc3)c1)cn2C1CC(CN2CCCC2)C1 (stereo not given)
active: [1] 0.132 µM | [2] 4.69 µM | [3] 1.05 µM | [4] 16.6 µM | [5] 0.0833 µM | [6] 10.5 µM | [7] 1.87 µM | [8] 1.66 µM | [16] 5.9 µM | [17] 0.332 µM | [10] 11.8 µM | [18] 1.48 µM | [11] 7.43 µM | [12] 5.9 µM | [13] 20.9 µM | [14] 16.6 µM | [19] 5.26 µM | [15] 8.33 µM

OCc1ccc(-c2ccc(-c3ccc(CO)s3)o2)s1
active: [1] 1.87 µM | [2] 11.8 µM | [3] 3.72 µM | [4] 20.9 µM | [5] 2.64 µM | [6] 23.5 µM | [8] 3.72 µM | [9] 29.6 µM | [10] 18.7 µM | [18] 1.87 µM | [11] 16.6 µM | [12] 6.62 µM | [13] 20.9 µM | [14] 3.32 µM | [19] 16.6 µM | [15] 6.62 µM
inactive: [17]

COC(=O)Nc1ccc(-c2nc(N3CCOCC3)c3cnn(C4CCN(Cc5cccnc5)CC4)c3n2)cc1
active: [1] 0.001 µM | [2] 2.96 µM | [3] 0.0833 µM | [4] 0.059 µM | [5] 0.0743 µM | [6] 4.69 µM | [10] 0.059 µM | [18] 23.5 µM | [11] 20.9 µM | [12] 0.0833 µM | [13] 2.09 µM | [14] 18.7 µM | [19] 0.0118 µM | [15] 0.0235 µM
inactive: [17]

Cc1cc(Nc2ncnc3ccc(-c4ccc(CNCCS(C)(=O)=O)o4)cc23)ccc1Oc1ccn2ncnc2c1
active: [1] 2.09 µM | [2] 26.4 µM | [3] 3.32 µM | [4] 20.9 µM | [5] 4.18 µM | [7] 5.9 µM | [8] 20.9 µM | [16] 7.43 µM | [9] 23.5 µM | [17] 0.372 µM | [18] 9.35 µM | [11] 16.6 µM | [12] 5.9 µM | [13] 26.4 µM | [14] 18.7 µM | [19] 1.66 µM | [15] 6.62 µM

COc1cccc2c(NCc3ccccc3)nc(-n3c(N)nc4ccccc43)nc12
active: [1] 2.96 µM | [2] 4.69 µM | [3] 5.9 µM | [4] 3.32 µM | [5] 3.32 µM | [6] 7.43 µM | [7] 5.26 µM | [16] 9.35 µM | [9] 8.33 µM | [17] 1.32 µM | [10] 6.62 µM | [18] 2.96 µM | [11] 7.43 µM | [12] 5.26 µM | [13] 7.43 µM | [14] 5.9 µM | [19] 2.09 µM | [15] 2.35 µM
